In PubChem BioAssay (NCATS):
Results filed as inconclusive are left out. Calls of active or inactive are those of the source. The call rests on the fitted dose curve; in most records, active means well fitted curve in the direction sought with a large enough effect; inconclusive means small, poorly fitted or top-dose-only effect, or another doubt; inactive means no such curve, though single readings can be large; an effect the other way counts as inactive or inconclusive.

Tests used:
TAB109 = experiment: qHTS profiling for inhibitors of Plasmodium falciparum proliferation (AID 504749); further: nearly all actives have a fitted effect of over 60% in size; conditions: P. falciparum in erythrocytes, SYBR Green DNA, 72 h; series mostly up to 28.7 µM
Method in brief: (§1)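 Readout was DNA-dye fluorescence from lysed cultures, ex 485/em 535 nm. Parasitized red cells had grown 72 h with compound; data scaled between 0.29 uM artemisinin and DMSO wells and corrected using vehicle-only plates.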

TAB165 = experiment: as above; conditions: P. falciparum in erythrocytes, SYBR Green DNA, 72 h; series mostly up to 28.7 µM
Method in brief: as §1

W2 = experiment: as above; conditions: P. falciparum in erythrocytes, SYBR Green DNA, 72 h; series mostly up to 28.7 µM
Method in brief: as §1

[1] = Confirmation and Secondary Assay for Modulators of Hemoglobin Beta Chain Splicing at IVS2 654 locus (AID 910);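 further: HeLa cells stably carrying EGFP split by mutant beta-globin IVS2-654 intron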
Method in brief: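 HeLa cells stably expressing EGFP interrupted by β-globin IVS2-654 intron, seeded overnight in Opti-MEM/2% FCS, then treated 2 days at 37 °C. Restored splicing read as total peak GFP intensity per well by laser scanning cytometry (488 nm excitation, 500–520 nm emission); 500 nM antisense PNA as control.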

[2] = Confirmation and Secondary Assay for Modulators of Hemoglobin Beta Chain Splicing at IVS2 705 locus (AID 930);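 further: HeLa cells stably expressing the EGFP-705 splicing reporter; GFP fluorescence per well restored by corrected splicing of the IVS2-705 intron in EGFP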
Method in brief: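 Secondary splice-site specificity test uses HeLa expressing CMV-driven EGFP interrupted by IVS2-705; cells were treated 2 days at 37C with 500 nM antisense PNA as positive control.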

[3] = biological target: Ubiquitin carboxyl-terminal hydrolase 1 (Homo sapiens) (UniProt O94782); experiment: Inhibitors of USP1/UAF1: Pilot qHTS (AID 504865);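 further: rhodamine fluorescence freed from ubiquitin-rhodamine substrate followed over time; top concentration of the series differs between compounds; nearly all actives have a fitted effect of over 35% in size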
Chain of Ubiquitin carboxyl-terminal hydrolase 1 (Homo sapiens) (O94782 whole entry, looked up): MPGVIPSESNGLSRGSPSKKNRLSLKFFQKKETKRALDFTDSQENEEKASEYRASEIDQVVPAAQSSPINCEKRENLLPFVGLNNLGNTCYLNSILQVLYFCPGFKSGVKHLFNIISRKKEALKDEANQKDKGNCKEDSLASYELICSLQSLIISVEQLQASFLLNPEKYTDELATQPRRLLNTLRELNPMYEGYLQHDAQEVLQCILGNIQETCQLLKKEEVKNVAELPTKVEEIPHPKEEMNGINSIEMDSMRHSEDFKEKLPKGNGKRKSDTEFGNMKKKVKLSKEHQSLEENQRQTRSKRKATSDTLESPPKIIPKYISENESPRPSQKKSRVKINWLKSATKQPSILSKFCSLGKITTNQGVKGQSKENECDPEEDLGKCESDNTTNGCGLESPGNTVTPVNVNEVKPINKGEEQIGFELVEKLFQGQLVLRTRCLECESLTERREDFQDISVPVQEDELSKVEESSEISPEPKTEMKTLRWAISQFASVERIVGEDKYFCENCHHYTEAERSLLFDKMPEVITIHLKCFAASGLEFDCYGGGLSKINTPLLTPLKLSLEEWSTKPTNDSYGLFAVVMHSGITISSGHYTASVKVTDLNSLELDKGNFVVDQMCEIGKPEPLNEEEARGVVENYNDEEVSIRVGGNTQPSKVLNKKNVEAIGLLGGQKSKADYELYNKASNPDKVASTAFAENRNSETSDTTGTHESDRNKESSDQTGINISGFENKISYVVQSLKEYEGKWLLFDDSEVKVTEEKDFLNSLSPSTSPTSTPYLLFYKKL
Method in brief: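 Kinetic fluorescence assay: 1nM USP1/UAF1, 15 min compound preincubation, then 150nM Ub-Rho; 480/540 nm.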

Measured: Potency

C[N+]1(C)C2CC[C@H]1CC(OC(=O)[C@@H](CO)c1ccccc1)C2 (stereo partly specified)
inactive: TAB109 | TAB165 | W2

O=[N+]([O-])c1ccc(O)c([N+](=O)[O-])c1
inactive: [1] | [2] | [3]
